Measured values from PubChem BioAssay.
Values without a mark were called inactive.

Assay: A549 lung cancer cell viability effects, profiling panel, resazurin fluorescence, 24 h, PK04 Diversity Set (AID 1171); note: test concentration not given here
Details: higher = more signal, called active from +8 up or from −8 down

| Compound | z-score |
| --- | --- |
| COC(=O)c1c(CC[C@@H](CO)NC(=O)NCCn2cc(C3(O)CCCC3)nn2)oc(C(C)=O)c1C(=O)OC | -0.957 |
| Cc1ccc(S[C@]2(C(=O)NCCCN(C)C)CC(=O)N(Cc3cc(C(F)(F)F)cc(C(F)(F)F)c3)[C@@H]2c2ccc(CO)cc2)cc1 | -0.106 |
| CCOC(=O)C1=C[C@@H](C(C)(C)C)N(S(=O)(=O)c2ccc(C)cc2)[C@H]1c1ccc(F)cc1 | 0.627 |
| COc1cc2c(cc1OC)CN(C(=O)[C@H]1[C@@H]3C(=O)O[C@@H](c4ccccc4)[C@@H](c4ccccc4)N3[C@@H](c3ccc(O)cc3)[C@]13C(=O)Nc1ccccc13)CC2 | -0.0574 |
| COC(=O)C(CC#Cc1ccc2c(c1)[C@]1(C(=O)N2)[C@H](c2ccc(OCCO)cc2)N2[C@H](c3ccccc3)[C@H](c3ccccc3)OC(=O)[C@H]2[C@@H]1C(=O)Nc1nc2ccccc2s1)C(=O)OC | 0.84 |
| COCCOC(=O)N1C(=O)[C@@]2(c3cc(C#CCCO)ccc31)[C@H](C(=O)N1CCCCCCC1)[C@H]1C(=O)O[C@H](c3ccccc3)[C@H](c3ccccc3)N1[C@@H]2c1ccc(OCCO)cc1 | 0.76 |
| C[N+](C)(C)CCCCCCNC(=O)[C@@H]1C[C@@H]2C(=O)N[C@@H](Cc3ccccc3)C(=O)N2[C@@H]1c1cccc(OCCO)c1 | 0.898 |
| CC(=O)n1cc(C(O)C2C=CC3C(=O)N(c4ccccc4)C(=O)C3N2Nc2ccc([N+](=O)[O-])cc2)c2ccccc21 (centres undefined) | -0.375 |
| COC(=O)[C@]1(CCC(=O)OC(C)(C)C)N=C(c2ccc(OCCCO)cc2)O[C@@H]1c1ccccc1CN=[N+]=[N-] | -2.22 |
| CC1CC/C=C\[C@H]2OC34C=CCN(Cc5ccccc5)C(=O)[C@H]3N(CCCO)C(=O)[C@@H]4C2C(=O)O1 (some centres undefined) | -0.433 |
| C=CC(=C)[C@H]1Oc2ccccc2S(=O)(=O)N2CCC[C@@H]12 | 0.0255 |
| COCCOC(=O)N1C(=O)[C@@]2(c3cc(C#CC4(O)CCCCCC4)ccc31)[C@H](c1ccc(OCCO)cc1)N1[C@H](c3ccccc3)[C@H](c3ccccc3)OC(=O)[C@H]1[C@@H]2C(=O)N1CCN(c2ncccn2)CC1 | -0.473 |
| COc1ccc(CCNC(=O)[C@@]2(C)c3ccccc3C(=O)N(C(C)C)[C@H]2c2ccc(CO)cc2)cc1 | -0.0933 |
| CC1(C)C2C=C(C(O)C3C=CC4C(=O)NC(=O)C4N3Nc3ccc(Cl)cc3Cl)C[C@@H]1C2 (some centres undefined) | -1.85 |
| O=C1N(Cc2ccccc2)c2ccccc2[C@@H]2OC(c3ccc(OCCCO)cc3)=N[C@]12CCS(=O)(=O)c1ccccc1 | 0.404 |
| COc1cc(COC(C)=O)ccc1OC(C)=O | 0.339 |
| O=C(OCc1ccccc1)C1=CCC2c3[nH]c4ccccc4c3C(=O)C1N2S(=O)(=O)c1ccccc1[N+](=O)[O-] (centres undefined) | -0.311 |
| O=C(NC1CC1)[C@@H]1c2ccccc2C(=O)N(Cc2ccccc2Cl)[C@H]1c1ccc(CO)cc1 | 1.76 |
| C[N+](C)(C)CCCCNC(=O)[C@H]1C[C@H]2C(=O)N3CCC[C@H]3C(=O)N2[C@H]1c1cccc(OCCO)c1 | -0.699 |
